# In PubChem BioAssay AID493203 (National Center for Advancing Translational Sciences (NCATS), 2011):
# Inconclusive results are not listed. Entries that show only a call come without a potency. Calls of active or inactive are those of the source. Calls come from the whole dose curve; as a rule, active = well fitted activation curve with a large enough effect; inconclusive = small, poorly fitted or top-dose-only effect; inactive = flat fitted curve, though single readings scatter.
# Test: qHTS Assay for NPC1 Promoter Activators: Initial hit validation from the primary screen
# Conditions: Huh7 NPC1 promoter-luciferase reporter, luminescence, 24 h; series mostly up to 46.1 µM
# Text: NIH Chemical Genomics Center [NCGC] NIH Molecular Libraries Probe Production centers Network [MLPCN] MLPCN Grant: MH089375-01A1 Assay Submitter (PI): Yiannis A. Ioannou NCGC Assay Overview: Niemann Pick Type C (NPC) is a rare neurodegenerative lipidosis that is characterized by lipid storage in the endosomal/lysosomal system. Treatment modalities for this devastating disease are currently non-existent due to the severe obstacles associated with accessing the central nervous system with proteins or genes. The majority of mutations causing NPC disease are missense mutations that are distributed throughout the length of the NPC1 protein, with the most prevalent being the I1061T allele. Although NPC1 mutant proteins may be functional, they are typically trapped in the ER due to misfolding. […] We have developed and optimized a cell based luciferase reporter assay in 1536 well format for the identification of up-regulators of the mutant NPC1 promoter. This assay presents data on the validation of hits from the primary screen.
# The NPC1 promoter is cloned in front of the luciferase reporter gene, therefore NPC promoter activation results in luciferase expression. Frozen stock of the NPC1 promoter transfected Huh7 cells were obtained from the laboratory of Dr. Yiannis Ioannou (The Mount Sinai School of Medicine, New York, NY). Cells were propagated and maintained at NCGC in medium containing RPMI-1640 supplemented with 10% FBS, 2mM L-glutamine, and 50ug/ml penicillin/streptomycin. Cells were harvested in and plated for assays in OP-MEM I reduced-serum medium supplemented with 10% FBS. The Amplite luciferase reporter gene assay kit was purchased from ABD Bioquest and prepared/stored according to manufacturers recommendations. qHTS Assay Setup: 1. Dispensed 5ul of Huh7 cells stably expressing NPC1-luciferase at a density of 1500 cells per well 1536-well plates. 2. Incubate cells at 37C, 5% CO2, and 95% humidity for 2 hours. 3. Transferred 23nl per well of compound in DMSO solution. 4. Incubated at 37C, 5% CO2, and 95% humidity for 24 hours. 5. Dispensed 3ul per well of Amplite reagent(ABD Bioquest) per well. 6. Incubate at ambient for 10 minutes. 7. Read using the luminescence protocol on the ViewLux plate reader (Perkin Elmer).
# Potency is the fitted concentration of half-maximal effect.
row,SMILES,Potency
1,COc1ccc(S(=O)(=O)N2CCCC(C(=O)NCc3ccncc3)C2)cc1Cl (stereo not given),inactive
2,C=CCOC(=O)N1CCN(c2cccc(C(F)(F)F)c2)CC1,inactive
3,O=C(c1cccc(Oc2ccc([N+](=O)[O-])cc2)c1)N1CCOCC1,inactive
4,Cc1ccc(NC(=O)NC(=O)c2ccccc2)cc1F,499 nM (active)
5,COc1ccccc1NC(=S)NCc1ccc(Cl)cc1,inactive
6,COc1ccc(C(c2nnnn2CCc2ccccc2)N2CCN(C3CCCC3)CC2)cc1 (stereo not given),inactive
7,CCCNC(=O)C1CCN(S(=O)(=O)c2ccc3[nH]c(=O)ccc3c2)CC1,inactive
8,Cc1ccc(NC(=O)c2cccc(N3C(=O)CCC3=O)c2)nc1,inactive
9,COc1ccc(S(=O)(=O)NC(C(=O)NCCc2ccccn2)C(C)C)cc1 (stereo not given),inactive
10,CC(=O)Nc1nnc(SCC(=O)NCCOc2ccccc2)s1,inactive
11,COCCNC(=O)Cn1nc(-c2ccccc2)c2ccccc2c1=O,inactive
12,CCC(=O)Nc1cc(-c2cc3ccccc3oc2=O)ccc1OC,1120 nM (active)
13,O=C(CCCN1C(=O)C(c2ccccc2)Oc2cccnc21)Nc1ccccc1Cl (stereo not given),inactive
14,Cc1cccc(C)c1NC(=O)Nc1cccs1,inactive
15,NNC(=O)c1cccc(S(=O)(=O)Nc2cc(Cl)ccc2Cl)c1,inactive
16,COCc1cc(C)nc(N/N=C/c2ccc(-c3ccc(Cl)cc3[N+](=O)[O-])o2)c1C#N,inactive
17,CCCCn1c(CCNC(=O)c2cccs2)nc2ccccc21,inactive
18,Cc1ccc(N=Cc2sc(O)c3ccccc23)c(C)c1,1770 nM (active)
19,O=C(COc1ccccc1F)Nc1ccc(-c2nc3ccccc3s2)cc1,250 nM (active)
20,N#C/C(=N\Nc1ccc(Cl)cc1)C(=N)N1CCCCC1,281 nM (active)

row,SMILES,Potency
1,CCOCC(=O)Nc1c(C(=O)Nc2ccc3c(c2)OCCO3)oc2ccccc12,888 nM (active)
2,C=CCn1c(C)nnc1SCC(=O)Nc1nccs1,inactive
3,COc1ccc(-c2cc(C(=O)Nc3ccccc3F)on2)cc1,31500 nM (active)
4,COC(=O)c1ccccc1S(=O)(=O)NNC(=O)Nc1ccccc1,12500 nM (active)
5,COc1ccccc1N(C(=O)c1snc(C(N)=O)c1N)C(C(=O)NC1CCCCC1)c1cccc(OC)c1OC (stereo not given),inactive
6,CC1CN(C(=O)c2ccncc2)CC(C)O1 (stereo not given),inactive
7,Cn1c(CCN2CCN(c3ccccc3)CC2)nc2cc(NC(=O)c3ccco3)ccc21,inactive
8,Cc1ccc(C(=O)Nc2ccc(N3CCN(C)CC3)nc2)cc1,31500 nM (active)
9,CC(=O)c1cccc(NC(=O)N2CCOCC2)c1,inactive
10,CCOC(=O)CSc1nc2cc3c(cc2cc1C#N)OCO3,888 nM (active)
11,O=C(CCCC(=O)N(CC(=O)NC1CCCCC1)c1cccc(F)c1)Nc1ccccn1,inactive
12,NC(=O)C1(NC(=O)[C@@H]2CC3(CC(c4cccc(NC(=O)[C@@H]5CCC(=O)N5)c4)=NO3)CN2C(=O)c2ccccc2)CC1 (stereo not given in full),inactive
13,CC(C)(C)NC(=S)NNC(=O)c1ccc2ncccc2c1,3530 nM (active)
14,CCCOP(=O)(c1ccc(N(C)C)cc1)C(O)c1cccnc1 (stereo not given),inactive
15,CC(=O)[C@@H]1[C@@H](C(=O)c2ccc(C)cc2)[C@]2(C(=O)Nc3ccccc32)[C@H]2C=Cc3cc(F)ccc3N12,inactive
16,Cc1[nH]n(-c2cccc3ccccc23)c(=O)c1/C=N/c1sc2c(c1C#N)CCC2,inactive
17,CCN(C(=O)COC(=O)c1ccc(C=O)cc1)c1c(N)n(Cc2ccccc2)c(=O)[nH]c1=O,inactive
18,Cc1nc(-c2ccc(S(=O)(=O)Oc3ccc(Cl)cc3Cl)s2)cs1,inactive
19,CCN(Cc1nc2cc(Cl)ccc2c(=O)[nH]1)C(=O)C1CC(=O)N(c2cccc3ccccc23)C1 (stereo not given),inactive
20,N#CC/C(N)=N/NC(=O)CCCNc1ncc(C(F)(F)F)cc1Cl,15800 nM (active)
